A selection: hits, their analogues and other compounds. The true share with any hit is near 19%.
IL1B secr inh = inhibitors of inflammasome signaling (IL-1 beta secretion) | THP-1 LPS/ATP IL-1B secretion, AlphaLISA, 16 h; stronger effect = lower value | AID 743279 | activity change, % at 57.5 µM | 360,000 compounds, 4.7% hits; in the data active means activity change below about -50%; inconclusive means mostly about -30% to -49%
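Secreted IL-1B measured by AlphaLISA bead assay after 16 h compound exposure of THP-1 cells; compounds (final up to 57.5 uM) added 1 h before LPS (250 ng/mL) and ATP (1.25 mM) stimulation; lower signal means less secretion.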
DT40 TDP1 CPT = DT40-hTDP1 cell growth loss with CPT | chicken DT40 Tdp1-/-;hTDP1 cells + 20 nM CPT, ATP luminescence, 48 h | Potency, µM (doses to about 46.2 µM), for the others: at the top dose activity change, negative = growth inhibition, hits mostly inhibitors | 420,000 compounds, 12% hits; further: potency means the concentration at half of the fitted maximal effect; nearly all actives have a fitted effect of over 55% in size
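Chicken DT40 Tdp1-/- cells complemented with human TDP1, 400 cells/well, exposed to compounds plus 20 nM camptothecin for at least 48 h at 37 C; viability read as ATP content by CellTiter-Glo luminescence.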
HT1080 IDH1KD tx = kills HT-1080 cells with IDH1 knockdown; HT-1080 IDH1 knockdown viability, ATP luminescence, 48 h; Potency, µM (series often up to 46.1 µM), without a hit: at the top dose activity, negative = toxicity, actives largely listed as cytotoxic; 360,000 compounds, 2% hits; AID 686971;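 further: potency means the concentration at half of the fitted maximal effect; 0% = DMSO wells and -100% = cell-free medium wells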
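CellTiter-Glo luminescence after 48 h compound exposure at 37 degrees C of IDH1-knockdown HT-1080 cells in 5% FBS RPMI. %Activity scaled between DMSO wells and cell-free media wells, with curves fitted and assigned curve classes.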
HT1080-NT tox = kills 2HG-producing HT-1080-NT fibrosarcoma cells | HT-1080-NT fibrosarcoma viability, CellTiter-Glo ATP luminescence, 48 h | Potency, µM (doses to about 46.1 µM), inactives show at the highest dose activity, negative = less viability, usual class: cytotoxic | 360,000 compounds, 1.6% hits | AID 686970;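 further: NT is the 2HG producing partner of a matched IDH1 knockdown line; potency means the concentration at half of the fitted maximal effect; 0% = DMSO-treated cells and -100% = media-only wells without cells; nearly all actives have a fitted effect of over 55% in size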
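HT-1080-NT fibrosarcoma cells (2HG-overproducing), 750 cells/well in RPMI with 5% FBS, dosed after 2 h and incubated 48 h at 37C. CellTiter-Glo luminescence normalized to DMSO and no-cell wells; concentration-response curves fitted and classed.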
DT40 TDP1 no CPT = qHTS for Inhibitors of human tyrosyl-DNA phosphodiesterase 1 (TDP1): qHTS in cells in absence of CPT. DT40 Tdp1-/- hTDP1 cells, no CPT, ATP luminescence, 48 h. Potency, µM (highest dose often 46.2 µM), inactives show top-dose activity change, negative = growth inhibition, most hits filed as inhibitors. 420,000 compounds, 15% hits. AID 686978, 2013; further: potency means the concentration at half of the fitted maximal effect; nearly all actives have a fitted effect of over 55% in size
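No-CPT arm: Tdp1-/-;hTDP1 DT40 cells (400/well) plus compounds, incubated ≥48 hr at 37 °C. Readout CellTiter-Glo luminescence.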
Starred values were filed as active, the others as inactive; i = inactive; ? = inconclusive; . = not tested or not shown. Unless noted, the call rests on the fitted dose curve; in most records, active means well fitted curve in the direction sought with a large enough effect; inconclusive means small, poorly fitted or top-dose-only effect, or another doubt; inactive means no such curve, though single readings can be large; an effect the other way counts as inactive or inconclusive. Unless noted, on the % scale 0 is the no-effect control and ±100 the full control effect.

SMILES	IL1B secr inh	DT40 TDP1 CPT	HT1080 IDH1KD tx	HT1080-NT tox	DT40 TDP1 no CPT
COc1ccc(C2C(C#N)=C(SCC(=O)Nc3ccc(C)cc3)NC3=C2C(=O)CC(C)(C)C3)cc1 (centres undefined)	-57*	23µM*	-1%	0%	16µM*
COc1ccccc1C(=O)NNC(=O)c1ccc2ccccc2c1	-4	-3%	9%	11%	-26%
CC(C)(C)C(=O)N1CCN(c2ccc([N+](=O)[O-])cc2-n2cccc2)CC1	-5	?	-11%	-28%	21µM*
CSc1cccc(NS(=O)(=O)c2cccc3nsnc23)c1	36	-25%	1%	-1%	-15%
O=C(NCCCN1CCCC1=O)c1cc(-c2ccc(F)cc2)nc2ccccc12	5	?	-4%	-5%	26µM*
CCOC(=O)N1CCN(C2CC(=O)N(c3ccc(F)cc3)C2=O)CC1 (centres undefined)	16	-1%	22%	13%	-15%
CC(C)=CCCC(C)CN1CCC(N2CCC(C(=O)N3CCCC3)CC2)CC1 (centres undefined)	0	?	?	-4%	16µM*
CCCCCCSc1cc(-c2nc3ccc(Cl)cn3c2NC2CCCCC2)ccc1OC	-17	?	9%	14%	16µM*
CCN1CCN(c2ccc(NC(=O)c3ccco3)cc2)CC1	-12	3%	2%	14%	20%
CCOc1ccc(NC(=O)CN(C)C(=O)c2ccc3[nH]c4c(c3c2)CC(C)CC4)cc1OCC (centres undefined)	-3	?	-3%	2%	-30%
Cc1oc(-c2ccc(C(=O)NCc3ccc(N(C)C)cc3)cc2)nc1COc1ccccc1	.	3%	.	.	-26%
CC(C)CC(C(=O)O)N1C(=O)C2C3CC(C2C1=O)C1C(c2ccccc2)c2sc(=O)[nH]c2SC31 (centres undefined)	13	-8%	20%	19%	0%
COc1cccc(CN2CCN(Cc3cc(OC)c(OC)cc3[N+](=O)[O-])CC2)c1	7	?	2%	7%	16µM*
CCCCCCOc1ccc(N2C(=O)CC(N3CCN(CCN=CC4C(=O)CC(C)(C)CC4=O)CC3)C2=O)cc1 (centres undefined)	21	?	0%	-2%	23µM*
N#Cc1nc(-c2ccccc2F)oc1N1CCCCC1	-28	2%	5%	0%	-8%
COc1ccccc1C(=O)N=Nc1c(O)[nH]c2ccc([N+](=O)[O-])cc12	23	?	2%	4%	23µM*
COc1ccc(-c2cc(C(F)(F)F)n3nc(C(=O)Nc4cccc(C(F)(F)F)c4)c(Br)c3n2)cc1	.	13µM*	.	.	?
CCC(C)NCCOc1cc(C)cc(C)c1C (centres undefined)	0	0%	-3%	2%	-29%
COc1ccc(/C=N/Nc2nc(Nc3ccccc3)nc(N3CCCC3)n2)cc1[N+](=O)[O-]	-88*	?	?	15µM*	16µM*
COc1ccc(/C=c2\[nH]c(=O)/c(=C/c3ccc(OC)cc3)[nH]c2=O)cc1	.	0%	.	.	-1%
Oc1c(C(Nc2ccccn2)c2ccccn2)ccc2cccnc12 (centres undefined)	93	0.82µM*	8.2µM*	?	0.82µM*
O=c1n(-c2ccccc2)c(=O)n(Cc2ccccn2)n1Cc1ccccn1	9	5%	13%	15%	-7%
O=C(Nc1ccc([N+](=O)[O-])cc1Cl)c1ccccc1O	.	3.2µM*	.	.	3.2µM*
C=CCNc1nc(C(=O)OCC(=O)NCc2cccc(Cl)c2)cs1	-1	0%	3%	6%	5%
CCSc1nnc(SCC(=O)Nc2cc(C)on2)s1	11	2%	-2%	-2%	7%
CC(=O)N1CCN(C(=O)CCc2cc(C(C)(C)C)c(O)c(C(C)(C)C)c2)CC1	i	-26%	15%	-7%	-24%
